The list is not random: actives were taken first. Their share in the collection is about 2.8%.
POLB inh – DNA polymerase beta (human) inhibition. P06746. Pol beta primer extension/strand displacement, fluorescence kinetic. Potency, µM (series often up to 114 µM), without a hit: at the highest dose activity change, negative = inhibition, most hits filed as inhibitors. 340,000 tested, 1.3% active. AID 485314; also: potency is read from the fitted curve at half-maximal effect; % is scaled to controls: 0 for no effect and ±100 for the full control effect
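Pol beta (10 nM) was preincubated with compound for 15 min at room temperature. The reaction was then started with 50 nM substrate and read immediately and after a further 10 min at room temperature.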
Pol kappa inh – inhibitors of human DNA polymerase kappa | Q9UBT6 | purified Pol kappa, fluorescent DNA synthesis assay, 10 min | Potency, µM (highest dose often 107 µM), without a hit: at the highest dose activity, negative = inhibition, most hits filed as inhibitors | 400,000 tested, 0.53% active | AID 588579; also: potency is read from the fitted curve at half-maximal effect; % is scaled to controls: 0 for no effect and ±100 for the full control effect
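Enzyme at 10 nM met test compounds for 15 min at room temperature. Substrate addition (50 nM final) began the reaction, which was monitored by fluorescence at 0 and 10 min.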
FEN1 inhibitor – inhibitors of human flap endonuclease 1. AID 588795. 390,000 tested, 0.35% active. Recombinant FEN1 flap cleavage, fluorescence, 15 min. Potency, µM (titrated, usually from 114 µM), inactives show top-dose activity change, negative = inhibition, hits mostly inhibitors; also: potency is read from the fitted curve at half-maximal effect; % is scaled to controls: 0 for no effect and ±100 for the full control effect; nearly all actives have a fitted effect of over 65% in size
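FEN1 at 10 nM, compound pretreatment for 15 min (room temperature), 50 nM final substrate to initiate; endpoint reads at 0 and 15 min; DMSO-only plates used as vehicle background.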
Pol eta inh – blocks human DNA polymerase eta activity. 390,000 tested, 1.2% active. Potency, µM (top dose mostly 114 µM), without a hit: top-dose activity change, negative = inhibition, hits mostly inhibitors. recombinant Pol eta, fluorescent DNA replication assay. AID 588591. Q9Y253; also: potency is read from the fitted curve at half-maximal effect; % is scaled to controls: 0 for no effect and ±100 for the full control effect
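Fluorescent replication assay: 50 nM final substrate added after a 15 min room-temperature compound preincubation with 10 nM enzyme. Signal taken at 0 min and again at 10 min.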
PI5P4K alpha inh – inhibitors of human PI5P4K alpha; P48426; PI5P4Kalpha enzyme, ADP-Glo luminescence, 60 min; active compounds read low; max response, %; 330,000 tested, 1.2% active; AID 652105; active = max response of -50% or lower; inconclusive = between -30% and -50%; inactive = -30% or higher; also: value at the top dose of about 77 µM; % is scaled to controls: 0 for no effect and ±100 for the full control effect
Target sequence (P48426 whole entry, looked up): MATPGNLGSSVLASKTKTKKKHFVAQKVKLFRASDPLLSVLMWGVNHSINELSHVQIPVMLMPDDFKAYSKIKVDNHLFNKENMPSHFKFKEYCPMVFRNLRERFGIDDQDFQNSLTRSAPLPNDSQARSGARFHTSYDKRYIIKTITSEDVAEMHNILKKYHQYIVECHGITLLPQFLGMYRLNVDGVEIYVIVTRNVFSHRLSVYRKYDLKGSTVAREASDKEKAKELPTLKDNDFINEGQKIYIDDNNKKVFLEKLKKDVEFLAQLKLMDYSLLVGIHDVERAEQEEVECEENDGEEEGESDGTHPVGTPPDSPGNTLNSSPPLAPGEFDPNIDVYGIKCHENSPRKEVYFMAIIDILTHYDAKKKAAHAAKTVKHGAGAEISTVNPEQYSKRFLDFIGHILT
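Single end-point luminescence (ADP-Glo) quantified ADP from PI5P4Kalpha turnover; ATP 5 microM final, 1 h at RT, 0.1% CHAPS and 0.28 mM EGTA in HEPES pH 7.4.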
Pol iota inh – inhibitors of human DNA polymerase iota; Q9UNA4; Pol iota fluorescent replication assay, 10 min; Potency, µM (doses to about 115 µM), for inactives: at the highest dose activity, negative = inhibition, usual class: inhibitors; 390,000 tested, 1% active; AID 588590; also: potency is read from the fitted curve at half-maximal effect
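Pol iota at 10 nM preincubated 15 min with compounds at room temperature; reaction started with fluorescent substrate, 50 nM final. Fluorescence read kinetically at 0 and 10 min; buffer-only wells as negative control.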
The depositor's hits bear a star; ? = inconclusive; · = no result given; ! = a repeat was not active; [ ] = another dose, or the depositor's remark. Unless noted, calls follow the shape of the dose curve; as a rule, active = well fitted curve in the direction sought with a large enough effect; inconclusive = small, poorly fitted or top-dose-only effect, or another doubt; inactive = no such curve, though single readings can be large; an effect the other way counts as inactive or inconclusive.

SMILES | POLB inh | Pol kappa inh | FEN1 inhibitor | Pol eta inh | PI5P4K alpha inh | Pol iota inh
CC1(C)CC(=O)C(C(C2=C(O)CC(C)(C)CC2=O)c2ccc([N+](=O)[O-])cc2)C(=O)C1 (centres undefined) | 8%[57.1 µM] | -6% | -1% | -9% | -6 | 1%
C=CCOc1ccc(/C=C\c2nc(O)c([N+](=O)[O-])c(=O)[nH]2)cc1OC | 0% | ? | ? | 25µM* | ? | 50µM*
Oc1c(Br)cc(/C=N/NC(=S)NCc2ccco2)cc1Br | ? | -16% | 1% | -13% | -74* | -12%
COc1ccc(C(=O)c2sc(Nc3cc(Cl)ccc3C)nc2N)cc1OC | 28µM* | -17% | -3% | -16% | · | ?
COc1ccc(CCC(=O)NNC(=O)Nc2cccc(Cl)c2)cc1 | 35% | 1% | 18% | -14% | -1 | 14%
N#Cc1c(-c2ccco2)cc(-c2ccccn2)nc1N | ? | -32% | -6% | ? | -67* | ?
O=c1c2c(-c3ccco3)csc2nc(SCc2cn3cccnc3n2)n1-c1ccccc1 | -1% | -23% | 1% | 11µM* | -67* | ?
Cc1oc2c(cc(NS(=O)(=O)c3ccc(Cl)cc3)c3ccccc32)c1C(=O)O | 20% | -41% | -20% | 50µM* | -28 | 46%
Cc1ccc(N/N=C(\C#N)C(N)=S)cc1C | 8% | -41% | -12% | -12% | -51* | 87%
CCCNC(=O)C1CCC(Cn2c(=O)c3sccc3n(CC(=O)N3CCCC(C)C3)c2=O)CC1 (centres undefined) | 13% | 8% | -1% | -16% | · | 24%
CC(C)NC(=O)COC(=O)/C=C/c1ccco1 | 40µM* | -32% | 6% | ? | 2 | 79µM*
O=C(c1cc(O)c(O)c([N+](=O)[O-])c1)c1ccccc1F | 17%[57.1 µM] | ? | -1% | ? | -66* | ?
CCc1ccccc1N(CC(=O)NCc1ccco1)C(=O)c1snc(C(N)=O)c1N | 50µM* | -35% | 6% | 20µM* | -25 | ?
COC1=C(Nc2ccccc2)C(=O)c2ccccc2C1=O | ? | -10% | -15% | -23% | 0 | 18µM*
CC(=O)Nc1nc(C2CC2)cc(-c2ccccc2)c1C#N | -26% | -1% | 3% | -12% | 4 | 60%
COc1ccc2[nH]c3nc(SCc4nnc(-c5ccccc5)o4)nnc3c2c1 | 22µM* | -12% | 1% | -32% | · | 8%
CCCN(CC(=O)Nc1ccccc1C)C(=O)Cc1coc2cc(C)ccc12 | 40µM* | -15% | 1% | ? | -26 | ?
Cc1ccc(NC(=O)c2ccc(-c3nn(C)c(=O)c4ccccc34)cc2)cc1 | 3% | 4% | -8% | -5% | 0 | 14%
Cc1ccn2c(Nc3ccc(C(C)C)cc3)c(-c3cccs3)nc2c1 | 13% | -4% | -18% | -17% | · | 5%
CC(C)(C)n1ncc2c(=O)n(Cc3cccc(Cl)c3Cl)cnc21 | · | -16% | -4% | · | · | 20%
CCOC(=O)N1CCN(C2=C(NS(=O)(=O)c3ccc(NC(C)=O)cc3)C(=O)c3ccccc3C2=O)CC1 | ? | -10% | ? | -5% | 0 | 6.3µM*
N#Cc1nc(N2CCCC2)nc(N(c2ccccc2)c2ccccc2)n1 | · | -1% | -4% | · | · | 17%
N#Cc1cc2c([nH]c1=O)CCCC2 | 14% | -3% | 12% | -19% | 1 | 5%
Cc1ccc2c(c1)C(=O)OC(C(=O)Nc1ccc(C(=O)O)cc1)C2 (centres undefined) | 11% | -24% | -9% | -1% | · | 89µM*
O=C(NCCCN1CCOCC1)C(=O)N/N=C/c1c2ccccc2cc2ccccc12 | -11% | -24% | 40µM* | -8% | 2 | 22%
SMILES | POLB inh | Pol kappa inh | FEN1 inhibitor | Pol eta inh | PI5P4K alpha inh | Pol iota inh
CO[C@@]1(NC(=O)Cc2cccs2)C(=O)N2C(C(=O)O)=C(COC(N)=O)CS[C@@H]21 | 13µM* | ? | -1% | ? | -2 | ?
COC(=O)c1sc(-c2ccc(C(C)(C)C)cc2)cc1NC(=O)CSCC(=O)O | -7% | 9% | -4% | 89µM* | 8 | 79µM*
Cc1ccc(/C(=N/Nc2nc3ccccc3s2)C2=C(O)c3ccccc3C2=O)cc1 | 3% | -3% | -5% | ? | -81* | 164%
COc1ccc(C(=O)C[n+]2cccc(Br)c2)cc1 | -2% | -8% | 2% | -6% | -5 | 8%[58.9 µM]
CCOC(=O)c1cnc(-n2[nH]c(C)c(Cc3ccccc3)c2=O)[nH]c1=O | 3.2µM* | -3% | 3% | ? | -9 | ?
O=[N+]([O-])c1ccc(/C=N/Nc2nc(N3CCCCC3)nc(N3CCCCC3)n2)cc1 | 4% | -2% | 16% | -2% | 1 | 6%
COC(=O)c1ccc(CN(C)S(=O)(=O)c2cccs2)cc1 | 39% | 1% | -3% | -27% | 6 | 40%
CC(NC(=O)COc1ccc(/C=N/NC(=O)C(=O)Nc2ccccc2Br)cc1)c1ccccc1 (centres undefined) | 32µM* | 9% | 5% | ? | 12 | ?
Cc1ccccc1OCc1nnc(SCC(=O)O)n1-c1cccc(Cl)c1 | 31% | -14% | 15% | -4% | -53* | -11%
COc1ccc(CNC(=O)O[C@H]2CN(C(=O)OC(C)C)N(C(=O)OC(C)C)[C@@H]3CN(S(=O)(=O)c4ccc(C)cc4)C[C@]23O)cc1OC | · | · | · | -7% | 2 | ·
O=C(CCCn1c(=O)c2cccn2c2ccccc21)Nc1cccc(Cl)c1 | 45µM* | -26% | 2% | · | · | 0%
Cc1ccc2nc(C)cc(C(=O)OCC(=O)Nc3cccnc3Cl)c2c1 | -2% | 10% | 1% | -18% | -1 | 13%
Nc1ccccc1SC(CC(=O)c1ccccc1)c1ccc([N+](=O)[O-])cc1 (centres undefined) | · | · | · | -6% | -22 | ·
O=C(NC1CCCCC1)c1cc(S(=O)(=O)N2CCCC2)ccc1Cl | -28% | -2% | -2% | -19% | -2 | 35%
CCCCNc1nc2c(S(=O)(=O)c3ccc(C)c(C)c3)nnn2c2ccsc12 | -26% | -9% | -6% | -12% | · | -15%
COc1ccc(OC)c(NC(=O)N2c3ccccc3Sc3ccccc32)c1 | 23% | -6% | -18% | -19% | · | 3%
Fc1ccccc1SCc1nnc(-c2ccccc2Br)o1 | 2% | -8% | 13% | -18% | ? | 79%
CCCCN(CC)CCCNC(=S)Nc1ccc2nc3n(c(=O)c2c1)CCCCC3 | -11% | -14% | 0% | -2% | -9 | 119%
Cc1ccc(C(=O)Nc2ccc(S(=O)(=O)O)c3cc(S(=O)(=O)O)cc(S(=O)(=O)O)c23)cc1NC(=O)c1cccc(NC(=O)Nc2cccc(C(=O)Nc3cc(C(=O)Nc4ccc(S(=O)(=O)O)c5cc(S(=O)(=O)O)cc(S(=O)(=O)O)c45)ccc3C)c2)c1 | 0.89µM* | 0.032µM*! | 1.3µM* | 0.22µM* | · | 1.4µM*
O=[N+]([O-])c1cc(Cc2ccccc2)cc(C=Nc2ccc(N3CCOCC3)cc2)c1O | 0% | -19% | ? | ? | -51* | 0%
COc1ccc(C)cc1NC(=O)CC1NCCNC1=O (centres undefined) | 6% | 0% | -2% | -4% | · | 11%
Cc1ccc(C(=O)N/N=C\c2ccc(-c3ccc(Cl)cc3)o2)cn1 | 2% | -8% | -10% | -14% | -8 | 16%

Source: PubChem BioAssay
